In the library only some 4.1% were active in any assay of this set; here they are far more common.
Shn3 inh set2 = inhibitors of Schnurri-3 3'UTR reporter in osteoblasts. Clone20 osteoblast Shn3 3'UTR firefly luciferase, 24 h. inhibition, % at 12.5 µM. actives 0.52% (n = 360,000). AID 588674;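 active = mean inhibition of at least 75% with every replicate also reaching 75%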;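 also: 0% = median of neutral control wells and 100% = pilot-screen positive control compound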
Peg3 prom inh = inhibitors of Peg3 promoter; actives 1.7% (n = 360,000); inhibition, % at 20 µM; AID 588405; HeLa PEG-Prom luciferase reporter, luminescence, overnight;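 active = inhibition of at least 50% at 20 µM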
LMP1 NFkB inh = inhibitors of Epstein-Barr LMP1-induced NF-kappaB reporter. inhibition, % at 12.5 µM. AID 504558. actives 0.69% (n = 350,000). LMP1-induced NF-kappaB luciferase reporter cells, luminescence; in the data active = inhibition above about 41%;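 also: 0% = neutral control wells and 100% = reference inhibitor control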
TWEAK Fn14 block = blocks TWEAK-Fn14 interaction in a reporter cell assay; TWEAK-stimulated Fn14 reporter cells, luciferase luminescence, 8 h; inhibition, % at 10 µM; actives 2% (n = 360,000); in the data active = inhibition above about 50%
TROY signal inh = TROY signaling inhibition. inhibition, % at 10 µM. AID 1347056. Q293 LMP1-TROYcd NF-kB luciferase reporter, 4 h. actives 0.98% (n = 360,000);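 active = compounds whose plate-normalised and pattern-corrected inhibition of the luciferase reporter signal at the single screening dose is 50% or more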
MITF TRPM1 inh = reduces MITF-dependent TRPM1 promoter luciferase signal. SK-MEL-5 TRPM1 promoter luciferase, 24 h. inhibition, % at 12.5 µM. actives 0.83% (n = 330,000). AID 488899;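 active = mean inhibition across replicates of 60% or more, whatever share of single replicates reaches that level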
Active calls of the source: *.

CCc1noc(C)c1C(=O)N(CCC(C)C)c1c(N)n(Cc2ccccc2)c(=O)[nH]c1=O was read as Shn3 inh set2 -1, Peg3 prom inh -3, LMP1 NFkB inh 1, TWEAK Fn14 block -6, TROY signal inh -5 and MITF TRPM1 inh -4.
For COc1ccc(-c2cc(C)no2)cc1S(=O)(=O)N1CCN(C(=O)c2ccco2)CC1 the results were Shn3 inh set2 -10, Peg3 prom inh -9, LMP1 NFkB inh -6, TWEAK Fn14 block -11, TROY signal inh 3 and MITF TRPM1 inh 7.
Screening COc1ccccc1-n1c(-c2ccccc2)n[nH]c1=S returned Shn3 inh set2 48, Peg3 prom inh 4, LMP1 NFkB inh 46*, TWEAK Fn14 block -3, TROY signal inh 7 and MITF TRPM1 inh 6.
Screening COc1cc2c(cc1OC)CN(C(=O)C1CCN(S(=O)(=O)c3ccccc3F)CC1)CC2 returned Shn3 inh set2 15, Peg3 prom inh 7, LMP1 NFkB inh 8, TWEAK Fn14 block -14, TROY signal inh -18 and MITF TRPM1 inh -15.
`COc1cc(Cl)c(C)cc1NC(=O)COC(=O)c1ccc(CN2CCCC2=O)cc1` gave Shn3 inh set2 2, Peg3 prom inh 1, LMP1 NFkB inh -21, TWEAK Fn14 block -39 and TROY signal inh 17.
`CC1(C)OC(C(O)(c2ccccc2)c2ccccc2)[C@@H](C(O)(c2ccccc2)c2ccccc2)O1` (some centres undefined) gave Shn3 inh set2 28, Peg3 prom inh 64*, LMP1 NFkB inh -8, TWEAK Fn14 block 11, TROY signal inh -1 and MITF TRPM1 inh 7.
Screening COc1ccccc1C(=O)Nc1nc(-c2ccc3c(c2)OCCO3)cs1 returned Shn3 inh set2 -1, Peg3 prom inh -38, LMP1 NFkB inh 3, TWEAK Fn14 block 5 and TROY signal inh 51*.
Screening O=C(Nc1ccc(-c2nc3cccnc3s2)cc1)c1ccco1 returned Shn3 inh set2 -18, Peg3 prom inh -177, LMP1 NFkB inh -4, TWEAK Fn14 block 58* and TROY signal inh -20.
For O=C(COC(=O)c1ccc([N+](=O)[O-])o1)NC1CCCc2ccccc21 (centres undefined) the results were Shn3 inh set2 -4, Peg3 prom inh 16, LMP1 NFkB inh -2, TWEAK Fn14 block 8, TROY signal inh -3 and MITF TRPM1 inh 6.
COc1ccccc1NC(=O)c1c(N=Cc2cccc([N+](=O)[O-])c2)cnn1C was read as Shn3 inh set2 3, Peg3 prom inh 15, LMP1 NFkB inh 3, TWEAK Fn14 block -65, TROY signal inh -14 and MITF TRPM1 inh 4.
For CCOCCCNC(=O)/C(C#N)=C/c1cc(OC)c(O)c([N+](=O)[O-])c1 the results were Shn3 inh set2 -7, Peg3 prom inh 10, LMP1 NFkB inh -6, TWEAK Fn14 block 35, TROY signal inh 19 and MITF TRPM1 inh 9.
For Nn1cnnc1SCC(=O)Nc1ccc(C2CCCCC2)cc1 the results were Shn3 inh set2 -24, Peg3 prom inh -194, LMP1 NFkB inh -1, TWEAK Fn14 block -31, TROY signal inh -65 and MITF TRPM1 inh -25.
`NS(=O)(=O)c1ccc(NC(=O)c2cccc3cc4ccccc4nc23)cc1` gave Shn3 inh set2 1, Peg3 prom inh 10, LMP1 NFkB inh 4, TWEAK Fn14 block -58, TROY signal inh -17 and MITF TRPM1 inh 25.
c1ccc2sc(NCC3CCCO3)nc2c1 (centres undefined) was read as Shn3 inh set2 -19, Peg3 prom inh -170, LMP1 NFkB inh -20, TWEAK Fn14 block -10, TROY signal inh -32 and MITF TRPM1 inh -52.
COC(=O)c1cc2n(n1)CCN(Cc1ccc(C)cc1)C2=O was read as Shn3 inh set2 -6, Peg3 prom inh 15, LMP1 NFkB inh 6, TWEAK Fn14 block 2, TROY signal inh 2 and MITF TRPM1 inh -11.
Screening Cc1cc2c(=O)oc(-c3ccc(Br)cc3)nc2s1 returned Shn3 inh set2 -19, Peg3 prom inh -111, LMP1 NFkB inh -21, TWEAK Fn14 block 39, TROY signal inh -43 and MITF TRPM1 inh 1.
`O=C(Cc1ccccn1)Nc1ccccc1` gave Shn3 inh set2 -30, Peg3 prom inh -12, LMP1 NFkB inh -4, TWEAK Fn14 block 110*, TROY signal inh -18 and MITF TRPM1 inh 14.
For COc1ccc(Cn2c(SCc3cc(C)ccc3C)nc3cc(OC)c(OC)cc3c2=N)cc1 the results were Shn3 inh set2 96*, Peg3 prom inh 104*, LMP1 NFkB inh inconclusive, TWEAK Fn14 block -3, TROY signal inh 21 and MITF TRPM1 inh 89*.
COc1ccc(S(=O)(=O)N(C)CC(=O)NCCCn2ccnc2)cc1Cl was read as Shn3 inh set2 -6, Peg3 prom inh 22, LMP1 NFkB inh -14, TWEAK Fn14 block 0, TROY signal inh 2 and MITF TRPM1 inh -14.
C#CCN(C[C@@H]1[C@@H](OC(=O)NCC2CCCCC2)[C@@H](OC(=O)NCC2CCCCC2)Cn2c(=O)ccc(=O)n21)S(=O)(=O)c1ccc(C)cc1 was read as Shn3 inh set2 99*, Peg3 prom inh 106*, LMP1 NFkB inh 90*, TWEAK Fn14 block 107* and TROY signal inh 74*.
`Cc1cc(/C=C2\SC(=O)N(C)C2=O)c(C)n1-c1ccc(O)cc1` gave Shn3 inh set2 0, Peg3 prom inh -101, LMP1 NFkB inh -75, TWEAK Fn14 block 87*, TROY signal inh 18 and MITF TRPM1 inh -9.
Screening O=S(Cc1ccc(Br)cc1)Cc1nnc(SCc2c(F)cccc2Cl)n1-c1ccccc1 (centres undefined) returned Shn3 inh set2 16, Peg3 prom inh 8, LMP1 NFkB inh 15, TWEAK Fn14 block 48, TROY signal inh 22 and MITF TRPM1 inh 12.
Screening N/C(=N\S(=O)(=O)c1cc(C(F)(F)F)cc(C(F)(F)F)c1)c1ccc(Cl)cc1 returned Shn3 inh set2 27, Peg3 prom inh 33, LMP1 NFkB inh 8, TWEAK Fn14 block 17, TROY signal inh 60* and MITF TRPM1 inh 12.
`CCOc1ccc(NC(=O)c2sc3nc(C)nc(N4CCOCC4)c3c2C)cc1` gave Shn3 inh set2 -18, Peg3 prom inh 21, LMP1 NFkB inh 7, TWEAK Fn14 block -25, TROY signal inh -2 and MITF TRPM1 inh -8.
Screening CCCc1ccc(-c2ccc(C(=O)O)cc2)nc1 returned Shn3 inh set2 -51, Peg3 prom inh -71, LMP1 NFkB inh -12, TWEAK Fn14 block 78*, TROY signal inh 48 and MITF TRPM1 inh -12.
Screening CCC1CCCCN1CCCNC(=O)CCC(=O)N1CCOc2ccccc21 (centres undefined) returned Shn3 inh set2 -5, Peg3 prom inh 4, LMP1 NFkB inh 0, TWEAK Fn14 block -11, TROY signal inh -2 and MITF TRPM1 inh -5.
